Data from PubChem BioAssay (Tox21).
A number with no mark means an inactive call. A call without a number means that no potency is given here. Calls of active or inactive are those of the source. Calls come from the whole dose curve.

Test: G protein-coupled receptor (GPCR) small molecule agonists, calcium flux assay: HEK293 wild type cell line counter screen (AID 1920065)
Settings: HEK293 WT calcium flux, fluorescence, agonist mode; series mostly up to 57.6 µM
Source text: U.S. Tox21 Program National Center for Advancing Translational Sciences [NCATS] Division of Preclinical Innovation [DPI] U.S. Environmental Protection Agency [EPA] National Institutes of Environmental Health Sciences [NIEHS] National Toxicology Program [NTP] U.S. Food and Drug Administration [FDA] Assay overview: The increased intracellular calcium release that occurred upon G protein-coupled receptor (GPCR) activation led to the frequent use of calcium flux assays to detect GPCR activation. For the purpose of studying and screening compounds that may activate GPCR, receptor-overexpressing models were typically generated using Hek293 wild-type (WT) cells. In order to eliminate the compounds that may have induced calcium release for non-specific activation, a counter-assay utilizing calcium flux on Hek293 WT cells was performed. The data were formulated in order to serve as a control for any calcium flux detection utilizing Hek293 cells with either GPCR overexpression or gene modification. The procurement of Hek293 WT cells from ATCC. Fluorescence intensity can be utilized to determine the activation of the compound in a calcium flux assay. As a counter control, this cell line was utilized to screen the Tox21 10K compound library.
Assay Protocol Summary: Hek293 cells were dispensed at 1500cells/4uL/well in 1536-well black wall/clear bottom plates using a multidrop dispenser. After the assay plates were incubated at a 37 C/5% CO2 incubator for 18 hours, 4 uL of Calcium Dye Solution was added to each well. The plates were incubated at 37 C for 1 hour. For agonist mode, 23 nL of compounds dissolved in DMSO, positive control (ATP) or DMSO only was transferred to the assay plate by a pin tool station. The fluorescence intensity in the plates was measured using FDSS 7000EX kinetic plate reader with a filter set of Ex/Em=480/540 for 3 min at 1 sec intervals. Each test compound was measured at 15 concentrations and in triplicates.

| SMILES | Potency | activation |
| --- | --- | --- |
| CC/C=C\CCOC(=O)CC | inactive | – |
| CC(C)C(=O)c1c(C(C)C)nn2ccccc12 | inactive | – |
| Nc1ccccc1N | inactive | – |
| CCC(=O)c1ccc(O)cc1 | inactive | – |
| CN(C)N=Nc1ccccc1 | inactive | – |
| Fc1c(F)c(F)c(Br)c(F)c1F | inactive | – |
| C1COC1 | inactive | – |
| O=C(O)c1ccc(O)cc1O | inactive | – |
| COc1cc(N)c(Cl)cc1C(=O)NC1CCN(Cc2ccccc2)CC1 | inactive | – |
| Cc1cccc(S(=O)(=O)O)c1C | inactive | – |
| NCCNCCNCCNCCN | inactive | – |
| NCC1CCCC(CN)C1 (stereo not given) | inactive | – |
| Nc1c(NC/C=C\COc2cc(CN3CCCCC3)ccn2)c(=O)c1=O | – | 0.206% [at 11.8 µM] |
| Nc1c(S(=O)(=O)O)cc(Br)c2c1C(=O)c1ccccc1C2=O | inactive | – |
| O=C(/N=N/C(=O)OCc1ccccc1)OCc1ccccc1 | inactive | – |
| N#Cc1ccc(C2CCCc3cncn32)cc1 (stereo not given) | inactive | – |
| N#[N+]c1ccc2c(S(=O)(=O)[O-])cccc2c1O | inactive | – |
| C=C(C)[C@@H]1CCC2=CC(=O)C[C@@H](C)[C@]2(C)C1 | inactive | – |
| C[C@@H]1CCN(C(=O)[C@H](CCCN=C(N)N)NS(=O)(=O)c2cccc3c2NC[C@H](C)C3)[C@@H](C(=O)O)C1 | inactive | – |
| CC1(C)O[C@@H]2C[C@H]3[C@@H]4C[C@H](F)C5=CC(=O)C=C[C@]5(C)[C@@]4(F)[C@@H](O)C[C@]3(C)[C@]2(C(=O)CO)O1 | inactive | – |

| SMILES | Potency | activation |
| --- | --- | --- |
| FC(F)(F)c1cccc(Cl)c1 | inactive | – |
| C=CC(=O)OCC(CO)(COC(=O)C=C)COC(=O)C=C | inactive | – |
| CCC(C(=O)NC(N)=O)c1ccccc1 (stereo not given) | inactive | – |
| C=CCOCC(O)CO (stereo not given) | inactive | – |
| O=C(Oc1ccccc1)c1ccccc1 | inactive | – |
| CCCC(O)C(O)CO (stereo not given) | inactive | – |
| CC(=O)C(C)O (stereo not given) | inactive | – |
| CCc1ccc(C)nc1 | inactive | – |
| COc1ccc2nc(N)sc2c1 | inactive | – |
| O=C(O)C1CCC(C(=O)O)CC1 (stereo not given) | inactive | – |
| O=C(O)c1ccccc1S | inactive | – |
| CCCCCCC(C)(C)C(=O)O | inactive | – |
| CC(C)(C)NCC(O)c1ccc(O)c(CO)c1 (stereo not given) | inactive | – |
| Cc1ccc(S(=O)(=O)O)c(C)c1 | inactive | – |
| CCC(=O)OC | inactive | – |
| CCC(OCCCOC)OC(C)=O (stereo not given) | inactive | – |
| CSc1cnccn1 | inactive | – |
| Cc1ccc(C(=O)O)cc1 | inactive | – |
| O=C(Cl)c1ccccc1[N+](=O)[O-] | inactive | – |
| OCC(CO)(CBr)CBr | inactive | – |
